In PubChem BioAssay (NCI):
This is part of a sample that, as a whole, favours compounds with a hit. Of some 83,000 tested, about 20% had one in any assay.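 Step 1: grow cells in 96-well plates. Step 2: add test compound at a single concentration. Step 3: incubate 48 h. Step 4: record percent growth.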 A number with no mark means an inactive call. Activity calls are given as the source filed them. How the source made its calls: active means growth percent below 10; inactive means the rest.

How the values were obtained:
Assay in all cases: NCI-60 one-dose screen, 48 h (100 = growth as untreated, 0 = no growth, -100 = all killed)
Details in all cases: 10 µM unless noted
[1] = system: NCI-H23 lung
[2] = system: NCI-H226 lung
[3] = system: NCI-H322M lung
[4] = system: HOP-62 NSCLC
[5] = system: NCI-H460 lung
[6] = system: NCI-H522 lung
[7] = system: A549/ATCC NSCLC
[8] = system: 786-0 renal
[9] = system: COLO 205 colon
[10] = system: DU-145 prostate
[11] = system: MALME-3M melanoma
[12] = system: MDA-MB-231 breast
[13] = system: RXF 393 renal
[14] = system: SF-268 CNS
[15] = system: SF-295 CNS
[16] = system: SF-539 CNS
[17] = system: UACC-257 melanoma
[18] = system: M14 melanoma

Row | SMILES | growth [1] | growth [2] | growth [3] [%] | growth [4] | growth [5] | growth [6] | growth [7] | growth [8] | growth [9] | growth [10] | growth [11] | growth [12] | growth [13] | growth [14] | growth [15] | growth [16] | growth [17] | growth [18]
1 | COc1cc(CN(CCC(O)N2CCCC2=O)Cc2ccc3c(c2)OCO3)cc(OC)c1OC (configuration not stated) | 108% | 104% | 90.3 | 103% | 106% | 95.4% | 106% | 94.1% | 120% | 108% | 109% | 110% | 121% | 106% | 91.5% | 100% | 109% | 95.8%
2 | CCCCCCCCCCCC1=NC(C)(C)CN1CCO | 65.1% | 88.2% | 87.7 | 56.4% | 46.2% | 69.2% | 89.9% | 70.4% | -57.7% (active) | 77.8% | 88.9% | 53.7% | 35.4% | 67.2% | 81.4% | 78.9% | 77.9% | 48.4%
3 | COc1cccc(-c2nc3sccn3c2-c2ccnc(NCCN3CCCNS3(=O)=O)n2)c1 | 99.4% | 81.4% | 95.6 | 123% | 68.8% | 92.2% | 99.2% | 77.5% | 51.5% | 79.2% | 24.2% | 83.3% | 76.7% | 94.7% | 106% | 111% | 65.4% | 18%
4 | COc1ccc(/C=C(\C#N)c2cc(OC)c(OC)c(OC)c2)cc1 | 1.46% (active) | -8.11% (active) | 42.8 | 24.1% | 7.57% (active) | 5.56% (active) | 20.8% | 18.2% | -69.7% (active) | -1.75% (active) | 69.1% | 38.4% | 48.7% | 27% | 14.1% | 8.76% (active) | 65.7% | 8.3% (active)
5 | CCOC(=O)C1=C(C)NC(=S)NC1c1ccccc1 (configuration not stated) | 108% | 91.6% | 108 | 101% | 104% | 91.6% | 109% | 101% | 120% | 109% | 101% | -95.7% (active) | 117% | 91.7% | 103% | 97.2% | 101% | 107%
6 | COc1ccc2c(c1)OC1=C(C(=O)OC1)C2c1cc(OC)c2c(c1)OCCO2 (configuration not stated) | 16.2% | -13.6% (active) | 44.3 | 24.1% | 6.93% (active) | -10.7% (active) | 18% | 21.4% | -69.6% (active) | -13.7% (active) | 62.9% | 25% | 37.7% | 29.5% | 7.02% (active) | 3.93% (active) | 61% | 4.69% (active)
7 | COc1cc(NC(=O)CSc2nc3ccc(Cl)cc3c(=O)n2-c2ccccc2)cc(OC)c1OC | 102% | 91.2% | 99.8 | 85.5% | 98.2% | 84.8% | 89% | 92.1% | 116% | 102% | 88% | 77.8% | 95% | 90.9% | 87.5% | 93.9% | 102% | 94%
8 | CCOC(=O)c1ccc2c(c1)[n+](=O)c(C(=O)c1ccc3ccccc3c1)c(C(F)(F)F)n2[O-] | -88.4% (active) | -93.7% (active) | 67.2 | -93.8% (active) | -100% (active) | -80.1% (active) | -26.4% (active) | -100% (active) | -100% (active) | -100% (active) | -69.1% (active) | -99.4% (active) | -71.2% (active) | -88.8% (active) | -84.8% (active) | -100% (active) | -71.7% (active) | -100% (active)
9 | COc1cccc(C2C(C#N)=C(N)Oc3cc4c(cc32)OCO4)c1 (configuration not stated) | 9.81% (active) | -7.07% (active) | 37.6 | 22.7% | 7.64% (active) | 11.5% | 21.4% | 29.9% | -47.1% (active) | 1.58% (active) | 39.8% | 30.2% | 2.45% (active) | 29.9% | 7.47% (active) | 4.53% (active) | 57.4% | 0.938% (active)
